Screening data as filed in PubChem.
The list is not random: actives were taken first. Their share in the collection is about 5.7%.
DAX1 inh-1 = DAX1 (NR0B1) inhibition, primary screen; HEK293T StAR-luciferase reporter, SF-1/DAX-1 repression relief; inhibition, % at 6.8 µM; hit rate 1.1% among 370,000; AID 652010;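 active means inhibition above the mean over all tested compounds plus 3 SD, cut at about 3.6% in these data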;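 further: higher inhibition means more luminescence from relief of DAX-1 repression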
DAX1 inh-2 = inhibits human nuclear receptor DAX1; inhibition, % at 6.75 µM; hit rate 0.99% among 340,000; HEK293 Gal4-DAX1 luciferase reporter, luminescence; P51843;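 active means inhibition above the mean over all tested compounds plus 3 SD, cut at about 4.2% in these data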;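 further: inhibition shows as a rise in luminescence from relieved DAX1 repression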
Target sequence (P51843 207-470 limits assumed): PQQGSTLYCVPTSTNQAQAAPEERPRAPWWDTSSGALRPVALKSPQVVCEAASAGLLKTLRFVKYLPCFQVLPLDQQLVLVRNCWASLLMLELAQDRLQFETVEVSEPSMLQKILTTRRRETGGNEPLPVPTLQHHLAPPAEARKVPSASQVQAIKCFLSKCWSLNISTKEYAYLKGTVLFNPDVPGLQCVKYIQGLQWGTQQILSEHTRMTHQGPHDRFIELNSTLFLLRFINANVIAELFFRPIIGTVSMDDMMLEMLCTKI
AHR act = activators of human aryl hydrocarbon receptor; AHR-responsive luciferase reporter cells, luminescence; activation, % at 5 µM; hit rate 2.5% among 320,000; AID 2796; in the data active means activation above about 47%
ssDAF-12 act = activators of S. stercoralis DAF-12 nuclear receptor. AID 652126. HEK293 ssDAF-12/GRIP1 lit1-tk-luc reporter, luminescence; % of 3 µM dafachronic acid response. activation, % at 6.8 µM. hit rate 1% among 370,000;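 active means activation above the mean over all tested compounds plus 3 SD, cut at about 0.9% in these data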
hcDAF-12 act = activators of H. contortus DAF-12 nuclear receptor; activation, % at 6.8 µM; hit rate 1.4% among 370,000; HEK293 hcDAF-12 lit1-tk-luc reporter, luminescence; 0% DMSO, 100% Δ7-dafachronic acid; AID 652067;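 active means activation above the mean of all tested compounds plus 3 SD, cut at about 5.5% in these data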
hgDAF-12 ag = hgDAF-12 agonism, primary luciferase screen | HEK293 GAL4-hgDAF12 UAS-luciferase reporter, agonist luminescence; normalized to butyrate control | activation, % at 6.8 µM | hit rate 1.8% among 370,000;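 active means activation above a cutoff set at the mean of all screened compounds plus 3 SD, cut at about 10% in these data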
hgDAF12 conf = confirmation of H. glycines DAF-12 agonists. shares compounds with hgDAF-12 ag. HEK293 GAL4-hgDAF12 luciferase reporter, agonist mode; percent of butyrate response. activation, % at 6.8 µM. hit rate 80% among 3,300;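 active means mean activation over triplicate wells above the hit cutoff derived from the earlier primary screen, cut at about 11% in these data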
LXR ag 2 = LXR-beta agonism as DAF-12 counter-screen; HEK293 Gal4-LXR luciferase reporter, 24 h; AID 743051; activation, % at 6.8 µM; 3,300 tested, under 10 active; shares compounds with hgDAF-12 ag;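 active means mean activation of the triplicate above a set limit carried over from the primary screen, none filed active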
Hits are given with their value; – = inactive; · = no result shown.

SMILES	DAX1 inh-1	DAX1 inh-2	AHR act	ssDAF-12 act	hcDAF-12 act	hgDAF-12 ag	hgDAF12 conf	LXR ag 2
Cc1cccc(N2CCN(C(=S)Nc3ccc4nc5n(c(=O)c4c3)CCCCC5)CC2)c1C	–	–	–	–	–	–	·	·
CC(=O)Nc1c(NC(=O)CC#N)[nH]c2c(c1=O)c(=O)n(C)c(=O)n2C	–	–	–	–	–	–	·	·
CC1=C(C(=O)Nc2ccccn2)C(c2ccc(Br)cc2)NC(=S)N1 (stereo not given)	–	–	–	–	5.7	16.6	–	–
CC(=O)c1sc(N/N=C\c2ccc(N(C)C)cc2)nc1C	–	4.5	57	–	–	14	16	–
COc1cccc(C(=O)Nc2ccc(C(F)(F)F)n(C)c2=O)c1	–	–	55.8	–	6.3	18.0	14.3	–
CCOC(=O)CCc1c(C)nc2cc(-c3ccc(Cl)cc3)[nH]n2c1=O	–	–	–	–	–	–	·	·
O=C(CCn1nnc(-c2cccs2)n1)NCc1ccccc1Cl	–	–	–	–	–	–	·	·
CCN(CC)CCCN1C(=O)C(=O)/C(=C(/O)c2ccc(OC)cc2)C1c1ccco1 (stereo not given)	–	–	–	–	–	14.1	–	–
Cc1ccc(C=Nc2ccccc2C(=O)Nc2ccccc2)cc1	–	–	–	–	–	–	·	·
O=C(N/N=C/C(Cl)=C/c1ccccc1)c1ccco1	4.0	–	–	–	–	22	12	–
Cc1cccc(Cl)c1OCCCN1CCOCC1	–	–	–	–	–	–	·	·
CCc1nnc(NC(=O)CSc2nc3c([nH]c4ccccc43)c(=O)n2CCOC)s1	–	–	–	–	–	–	·	·
Cc1ccccc1C(=O)Nc1ccc(Br)cn1	–	–	–	–	–	13.6	15.8	–
Cc1ccc(C)c(Cn2c3ccccc3c3cnn(CC(=O)NCCCN4CCOCC4)c(=O)c32)c1	–	–	–	–	–	–	·	·
O=C(Nc1ccc2c(c1)OCO2)OC1CCC12CCCCC2 (stereo not given)	–	·	·	–	–	15.4	13.4	–
c1ccc(C2Oc3ccccc3C3CC(c4cccs4)=NN32)cc1 (stereo not given)	–	–	48	–	–	16	–	–
COc1ccc(CNS(=O)(=O)CC2NCCc3ccccc32)cc1 (stereo not given)	–	·	·	–	–	–	·	·
CCOC(=O)[C@]12CCCCC/C=C\1N(Cc1ccc(OC)cc1)C(=O)[C@H]2CC(=O)NCC1CCCCC1	–	·	·	–	–	–	·	·
O=CN1CCN(C(=O)CC(c2ccccc2)c2cc(Br)ccc2O)CC1 (stereo not given)	–	–	–	–	–	–	·	·
COC(=O)N1N=C(c2ccc(Br)cc2)CC1(O)C(F)(F)F (stereo not given)	–	–	–	1.6	–	14	11	–
CCOc1cc(NC(=O)C(C)C)c(OCC)cc1NC(=O)Nc1ccccc1	–	–	–	–	–	–	·	·
O=C(Nc1ccc(Br)cn1)c1ccc(Br)s1	–	–	–	–	6.2	19.6	19.9	–
Cc1cc(C)c2sc(N)nc2c1	–	–	–	–	–	13.9	–	–
CC(=O)N(C)c1cccc(-c2ccc3nnc(C)n3n2)c1	–	–	–	–	–	–	·	·
O=C(Nc1cccc2nsnc12)c1ccc(F)cc1	–	–	–	–	–	–	·	·
SMILES	DAX1 inh-1	DAX1 inh-2	AHR act	ssDAF-12 act	hcDAF-12 act	hgDAF-12 ag	hgDAF12 conf	LXR ag 2
COc1cccc(C(=O)NCCS(=O)(=O)N2CCC(C)CC2)c1	–	–	–	–	–	–	·	·
Cc1ccc(SCc2cc(=O)c3c(=O)n(-c4ccccc4)[nH]c3[nH]2)cc1	–	–	–	–	–	–	·	·
Nc1cc(=O)[nH]c(SCCSc2ccccc2)n1	–	–	–	–	–	–	·	·
CCCc1cc(C(=O)Nc2cc(Br)ccc2O)no1	–	–	–	–	–	15	–	–
O=C(/C=C/c1ccccc1Cl)Nc1cccnc1	–	–	52	–	–	19	21	–
Cc1ccc(-c2cc(C(F)F)n3ncc(C(=O)N4CCN(c5cccc(C)c5C)CC4)c3n2)cc1	–	–	–	–	–	–	·	·
Fc1ccccc1CSc1ccc(-c2ccco2)nn1	4.1	–	–	–	–	16.5	15.2	–
Cc1ccc(C2=N/C(=C\N3CCCCC3)C(=O)O2)cc1	–	–	–	–	6.4	14.3	–	–
CCN(CC)c1ccc(N=Nc2ncn[nH]2)cc1	–	·	–	–	–	15	–	–
CC(C)(C)c1ccc(/C=C/C(=O)Nc2cccnc2)cc1	–	–	–	–	–	16	14	–
CCc1cccc(C)c1NC(=S)N(CCN(C)C)C(C)c1cccnc1 (stereo not given)	–	–	–	–	–	–	·	·
C/C(=N/NC(=O)c1ccccn1)c1ccncc1	–	–	–	–	–	13.9	–	–
CC(C)(C)NC(=O)CSc1nnc(-c2ccncc2)n1Cc1ccccc1	–	–	–	–	–	14	–	–
c1ccc(OCc2cc(-c3ccccc3)no2)cc1	–	–	–	–	–	14	12	–
Cc1onc(-c2ccccc2Cl)c1C(=O)NCc1nnnn1-c1ccc(F)c(F)c1	–	–	·	–	–	–	·	·
c1csc(-c2nc(-c3ccc(-c4ccon4)s3)no2)c1	–	–	–	–	–	16.5	17.3	–
CCn1c(C)nc2cc(C(=O)N/N=C/c3ccccc3C)ccc21	–	–	–	–	–	13.6	13.7	–
O=C1C(CCc2ccccc2)ON=C(c2cnccn2)N1Cc1ccc(F)cc1 (stereo not given)	–	·	·	–	–	–	·	·
CCc1nc2ccc(C(=O)N(C)CC(=O)Nc3ccc(F)c(F)c3F)cc2nc1CC	–	–	·	–	–	–	·	·
C=CCN1C(=O)/C(=C\c2ccc(Oc3nc(N4CCOCC4)nc(N4CCOCC4)n3)c(OC)c2)SC1=S	–	–	–	–	–	–	·	·
Cc1cccc(C)c1NC(=S)NC(=O)c1cccc(Cl)c1	–	·	·	–	–	–	·	·
CCCCc1ccc2nc(NC(=O)c3cccs3)sc2c1	·	·	·	2.5	6.1	27	20	–
C/C(=N\NC(=O)c1nnn(-c2nonc2N)c1CN(C)c1ccccc1)c1cccnc1	–	–	–	–	–	13	–	–
Cc1csc(NC(=O)CSc2nsc(SCC(=O)Nc3nc(C)cs3)c2C#N)n1	–	–	–	–	–	17.9	14.9	–
O=C(Nc1ccc(Cl)cc1)c1cc(S(=O)(=O)Nc2ccccn2)ccc1Cl	–	–	–	–	–	–	·	·
O=C(Nc1ccc(Br)cn1)c1ccc(Cl)s1	–	–	–	–	–	14.8	14.0	–
COc1ccc(OCCC(=O)OCC(=O)NCc2ccc(F)cc2)cc1	–	–	–	–	–	–	·	·
CN1CCN(c2ccc(-c3cc(NC=O)c4ncc(-c5ccc(F)c(Cl)c5)n4c3)cc2)CC1	–	·	·	–	–	–	·	·
